The panel holds about 83,000 compounds, 20% with a hit somewhere; the sample as a whole holds those more often.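 Growth was measured after 48 h exposure to one concentration of compound in 96-well plates. Values under 10 count as active.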 Unmarked numbers belong to inactive results. Calls of active or inactive are those of the source.

Test systems include HCT-15 colon; HT29 colon; SNB-75 CNS; SNB-19 CNS; U251 CNS; PC-3 prostate; SK-MEL-5 melanoma; UACC-62 melanoma; LOX IMVI melanoma; SK-MEL-28 melanoma.
Common to all, as to assay: NCI-60 one-dose screen, 48 h (100 = growth as untreated, 0 = no growth, -100 = all killed)
What all share (details): 10 µM unless noted

Consider `CCN1CCN(Cc2ccc(C(=O)Nc3ccc(C)c(Oc4ccc(-c5[nH]nc6ncnc(N)c56)cc4)c3)cc2C(F)(F)F)CC1`, for which the growth was 68.6% in the experiment with HCT-15 colon; 17% in the experiment with HT29 colon; 95.8% with SNB-75 CNS; 101% in the experiment on SNB-19 CNS; 89.4% with U251 CNS; 70.7% with PC-3 prostate. Moreover, the growth was 76.1% in the experiment on SK-MEL-5 melanoma, 89.1% with UACC-62 melanoma, 57.2% in the experiment on LOX IMVI melanoma and 75.4% in the experiment with SK-MEL-28 melanoma.

On to `COc1c(N2CC3CCCNC3C2)c(F)cc2c(=O)c(C(=O)N/N=C/c3ccccc3)cn(C3CC3)c12` (configuration not stated), for which the growth is 76.3% with HCT-15 colon; 72.6% with HT29 colon; 88.7% in the experiment on SNB-75 CNS; 101% with SNB-19 CNS; 94.7% in the experiment on U251 CNS; 86.9% with PC-3 prostate. Moreover, the growth in the experiment with SK-MEL-5 melanoma is 87.8%; in the experiment with UACC-62 melanoma, 105%; in the experiment with LOX IMVI melanoma, 83.7%; with SK-MEL-28 melanoma it was 94.3%.

Regarding `O=S(=O)(NCCCNc1nccc(-c2[nH]c(-c3ccccc3)nc2-c2ccc(Cl)c(O)c2)n1)c1cccc2ccccc12`, the growth in the experiment with HCT-15 colon is 16.3%; in the experiment on HT29 colon, 38.6%; with SNB-75 CNS it was 43.4%; in the experiment with SNB-19 CNS, 37.8%; in the experiment with U251 CNS, 14.7%; with PC-3 prostate it was 26.2%. Further, the growth with SK-MEL-5 melanoma was 13.1%; in the experiment on UACC-62 melanoma it was 17.4%; in the experiment with LOX IMVI melanoma it was 19.8%; in the experiment with SK-MEL-28 melanoma, 29.8%.

Take `COc1cc(-c2nc3sccn3c2-c2ccnc(S(C)(=O)=O)n2)ccc1F`: the growth with HCT-15 colon was 77.9%; in the experiment with HT29 colon it was 116%; in the experiment on SNB-75 CNS, 76.1%; in the experiment on SNB-19 CNS, 92%; in the experiment with U251 CNS, 99.1%; in the experiment on PC-3 prostate, 105%. In addition, the growth with SK-MEL-5 melanoma was 96.5%; in the experiment with UACC-62 melanoma, 81.3%; in the experiment with LOX IMVI melanoma, 102%; in the experiment with SK-MEL-28 melanoma, 97.7%.

With `COc1ccc(-c2nc3cccc(O)c3c(=O)n2Cc2ccccc2)cc1COc1ccc(NC(C)=O)cc1`, the growth in the experiment on HCT-15 colon is 12.5% [3 µM]; in the experiment with HT29 colon it was 55.9% [3 µM]; in the experiment with SNB-75 CNS, 44.8% [3 µM]; in the experiment on SNB-19 CNS, 42% [3 µM]; with U251 CNS it was 30% [3 µM]; in the experiment on PC-3 prostate, 36.5% [3 µM]. In addition, the growth is 29.4% [3 µM] with SK-MEL-5 melanoma, 37.3% [3 µM] in the experiment on UACC-62 melanoma, 2.67% [3 µM] (active) with LOX IMVI melanoma and 55.4% [3 µM] in the experiment with SK-MEL-28 melanoma.

Take `O=C(NNc1nc2cc(F)c(F)cc2n2cccc12)c1cnccn1`: the growth in the experiment with HCT-15 colon is 13.9%; in the experiment on HT29 colon, 36.8%; in the experiment on SNB-75 CNS, 54.7%; with SNB-19 CNS it was 31.5%; in the experiment on U251 CNS, 26.4%; in the experiment with PC-3 prostate, 29.4%. Further, the growth in the experiment on SK-MEL-5 melanoma was 29.3%; with UACC-62 melanoma, 22.2%; in the experiment with LOX IMVI melanoma, 11.4%; with SK-MEL-28 melanoma it was 36%.

`CCOC(=O)c1c(Nc2ccccc2)nn2c(-c3ccc(OC)cc3)ccnc12`: the growth in the experiment with HCT-15 colon was 48.6%; in the experiment with HT29 colon, 74.9%; in the experiment with SNB-75 CNS it was 82.7%; with SNB-19 CNS, 109%; in the experiment on U251 CNS it was 89.2%; in the experiment on PC-3 prostate it was 99.2%. The growth is 71.3% with SK-MEL-5 melanoma, 95.1% in the experiment with UACC-62 melanoma, 80.3% in the experiment with LOX IMVI melanoma and 89.9% with SK-MEL-28 melanoma.

`Oc1[nH]c2ccccc2c1Nn1c(N=N/C=c2/ccc3c(c2)C=NN=3)n[nH]c1=S`: the growth is 115% in the experiment on HCT-15 colon; 19.4% with HT29 colon; 66.7% in the experiment on SNB-75 CNS; 98.9% in the experiment with SNB-19 CNS; 111% in the experiment with U251 CNS; 97.4% with PC-3 prostate. For the same molecule, the growth was 92% with SK-MEL-5 melanoma, 98.9% in the experiment with UACC-62 melanoma, 97.6% in the experiment on LOX IMVI melanoma and 115% in the experiment on SK-MEL-28 melanoma.

As for `COc1cc(/C=C2\C(=O)Nc3ccccc32)ccc1OCc1ccc(F)cc1`, the growth with HCT-15 colon was 101%; in the experiment with HT29 colon, 105%; in the experiment with SNB-75 CNS, 106%; with SNB-19 CNS, 99.3%; with U251 CNS, 106%; in the experiment with PC-3 prostate it was 101%. Further, the growth was 102% with SK-MEL-5 melanoma, 92.7% in the experiment with UACC-62 melanoma, 97.3% with LOX IMVI melanoma and 110% in the experiment on SK-MEL-28 melanoma.

As for `COc1cccc2c1CN(C(=O)c1ccc(O)c(C(=O)N3Cc4ccc(OCCC[P+](c5ccccc5)(c5ccccc5)c5ccccc5)cc4C3)c1)C2`, the growth with HCT-15 colon was 102%; with HT29 colon it was 100%; with SNB-75 CNS, 80.9%; with SNB-19 CNS, 28.3%; with U251 CNS, 53.6%; with PC-3 prostate it was 71.7%. Further, the growth in the experiment on SK-MEL-5 melanoma was 35.7%; in the experiment on UACC-62 melanoma it was 44.4%; in the experiment on LOX IMVI melanoma, 42.7%; in the experiment with SK-MEL-28 melanoma, 63.2%.

As for `O=S(=O)(NCCCNc1nccc(-n2cnc3ccccc32)n1)c1ccc(C(F)(F)F)cc1`, the growth was 81.8% in the experiment on HCT-15 colon; 96.3% with HT29 colon; 87.2% in the experiment with SNB-75 CNS; 94.2% in the experiment with SNB-19 CNS; 90.8% in the experiment with U251 CNS; 66.7% in the experiment on PC-3 prostate. Further, the growth with SK-MEL-5 melanoma was 58.8%; in the experiment with LOX IMVI melanoma, 85.6%; with SK-MEL-28 melanoma, 103%.

Regarding `Nc1ncc(-c2ccc3ncnc(Nc4cccc(Cl)c4F)c3c2)cn1`, the growth in the experiment with HCT-15 colon is 56.4%; with HT29 colon it was 78.9%; in the experiment with SNB-75 CNS, 53.2%; in the experiment with SNB-19 CNS, 59.4%; in the experiment with U251 CNS, 67.9%; in the experiment with PC-3 prostate it was 61%. Moreover, the growth in the experiment on SK-MEL-5 melanoma was 63.6%; in the experiment with LOX IMVI melanoma, 77.4%; with SK-MEL-28 melanoma, 65.2%.

Regarding `Nc1ncc(-c2ccc3ncnc(N4CCc5cc(F)c(F)cc54)c3c2)cn1`, the growth was 23.1% with HCT-15 colon; 33.1% in the experiment with HT29 colon; 27.3% in the experiment with SNB-75 CNS; 43.1% with SNB-19 CNS; 41.2% in the experiment on U251 CNS; 17.7% with PC-3 prostate. Also, the figures for the growth in the experiment on SK-MEL-5 melanoma, with LOX IMVI melanoma and with SK-MEL-28 melanoma were 16.2%, 11.1% and 33.2%, respectively.

The values are drawn from PubChem BioAssay (NCI).
